# Source: PubChem BioAssay (National Center for Advancing Translational Sciences (NCATS))
# MARV entry inh: Marburg virus entry inhibition; AID 540276; Marburg virus pseudotyped entry inhibition, cell reporter; 300,000 tested, 1.8% active; Potency, µM (doses to about 37.8 µM), actives largely listed as inhibitors; calls by dose curve; tested in HEK293 cells
# AmpC inh detg: inhibitors of E. coli AmpC beta-lactamase with detergent; Potency, µM (titrated, usually from 114 µM), usual class: inhibitors; AmpC hydrolysis of nitrocefin, absorbance 480 nm, 0.01% Triton; 370,000 tested, 0.041% active; P00811; also: nearly all actives have a fitted effect of over 25% in size
# Target sequence (P00811 whole entry, looked up): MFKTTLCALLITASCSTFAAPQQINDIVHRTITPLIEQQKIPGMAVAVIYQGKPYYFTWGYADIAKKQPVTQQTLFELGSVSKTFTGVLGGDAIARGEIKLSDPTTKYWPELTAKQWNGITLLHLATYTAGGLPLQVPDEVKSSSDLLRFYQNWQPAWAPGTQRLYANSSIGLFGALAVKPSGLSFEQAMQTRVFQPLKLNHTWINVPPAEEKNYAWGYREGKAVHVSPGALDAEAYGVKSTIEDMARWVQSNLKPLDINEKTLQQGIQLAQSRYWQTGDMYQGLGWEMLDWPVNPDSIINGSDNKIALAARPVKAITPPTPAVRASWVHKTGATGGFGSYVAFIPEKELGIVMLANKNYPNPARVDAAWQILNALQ
#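 AmpC (5.3 nM in the dispensed reagent) in 20 mM phosphate pH 7.0 with 0.01% (detergent screen) or 0.0001% Triton X-100 was preincubated with compounds for 15 min at room temperature. Nitrocefin was then added from an 800 uM solution, and hydrolysis was followed at 480 nm.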
# AMA1 RON2 block: inhibitors of Plasmodium falciparum AMA1-RON2 interaction; AlphaScreen AMA1-biotinylated RON2 peptide binding; Potency, µM (titrated, usually from 58.2 µM), hits mostly inhibitors; 360,000 tested, 0.2% active; also: nearly all actives have a fitted effect of over 45% in size
#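 AMA1 (3D7) with his tag at 25 nM final met compounds first, then biotinylated RON2 peptide at 25 nM; detection used donor plus acceptor beads, 10 µg/mL apiece, read by AlphaScreen after 30 min at room temperature.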
# AmpC inh no detg: AmpC beta-lactamase inhibition without detergent; P00811; Potency, µM (highest dose often 57.1 µM), actives largely listed as inhibitors; AmpC nitrocefin hydrolysis, absorbance 480 nm, 0.0001% Triton; 330,000 tested, 0.52% active; also: nearly all actives have a fitted effect of over 20% in size
#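 AmpC (5.3 nM in the dispensed reagent) in 20 mM phosphate pH 7.0 with 0.01% (detergent screen) or 0.0001% Triton X-100 was preincubated with compounds for 15 min at room temperature. Nitrocefin was then added from an 800 uM solution, and hydrolysis was followed at 480 nm.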
# Lassa entry inh: inhibitors of Lassa virus binding or cell entry. Lassa virus pseudotype entry inhibition, cell reporter. Potency, µM (doses to about 37.9 µM), hits mostly inhibitors. 300,000 tested, 1.2% active; calls by dose curve; tested in HEK293 cells; also: nearly all actives have a fitted effect of over 50% in size
# Numbers stand for hits; - = inactive; ? = inconclusive; . = not tested or not shown; [ ] = another dose, or the depositor's remark. Compounds with a hit are over-represented: about 2.3% of the library has one in this group of screens. Unless noted, calls follow the shape of the dose curve; as a rule, active = well fitted curve in the direction sought with a large enough effect; inconclusive = small, poorly fitted or top-dose-only effect, or another doubt; inactive = no such curve, though single readings can be large; an effect the other way counts as inactive or inconclusive.
SMILES,MARV entry inh,AmpC inh detg,AMA1 RON2 block,AmpC inh no detg,Lassa entry inh
O=C(CC1Oc2ccccc2NC1=O)NCc1ccccc1 (configuration not stated),.,-,-,-,.
O=[N+]([O-])c1ccccc1/C=C/C=N/n1c(-c2cc(-c3ccccc3)n[nH]2)n[nH]c1=S,-,-,-,?,-
COc1cc2c(cc1OC)C(c1cc3cc(OC)c(OC)cc3[nH]c1=O)N(C(=O)C1CC1)CC2 (configuration not stated),13µM,-,-,-,25.9µM
CN1CCN(C(=O)N2c3ccccc3C=Cc3ccccc32)CC1,10µM,-,-,-,?
O=C(NC1CCCC1)C(c1ccccc1)N(Cc1ccc2c(c1)OCO2)C(=O)Cc1cccs1 (configuration not stated),?,-,-,-,?
CN1C2CCC1CC(OC(=O)c1cc(Cl)cc(Cl)c1)C2 (configuration not stated),7.1µM,-,-,-,?
COc1cc(/C=N/NC(=O)CN(CCc2ccccc2)S(=O)(=O)c2ccc(NC(C)=O)cc2)cc(OC)c1OC,-,-,-,-,18µM
Cc1cc(/C=N/n2cnnc2)c(C)n1-c1ccc(OCc2ccc(Cl)cc2Cl)cc1,8.9µM,-,-,-,7.1µM
CCOC(=O)C1CCCN(C(=O)c2cc(Nc3ccc(OC)c(OC)c3)nc3ccccc23)C1 (configuration not stated),11.2µM,-,-,-,-
Nc1ncnc2c1nc(Sc1ccc(Cl)cc1)n2[C@H]1OC2COP(=O)(O)O[C@@H]2C1O (some centres not stated),-,.,.,.,-
Cc1ccc(N/C=C/C(=O)c2cccs2)cc1C,?,-,-,-,10µM
CCc1ccc(Nc2ccc3nonc3c2[N+](=O)[O-])cc1,-,.,-,.,-
CN(C)c1ccc(C(CNC(=O)c2ccccc2Br)c2c[nH]c3ccccc23)cc1 (configuration not stated),-,-,-,-,-
CC(C)(C)c1ccc(/C=N/NC(=S)NCc2ccccc2)cc1,-,-,-,-,0.259µM
CC(OC(=O)COc1ccc(Nc2ccccc2)cc1)C(=O)N(C)c1ccccc1 (configuration not stated),-,-,?,39.8µM,-
O=C(NC1CCCCC1)c1ccc2c(c1)N(Cc1ccccc1Cl)C(=O)c1ccccc1S2,.,-,.,.,-
Cn1c(=O)c2c(nc(CN3CCC(Cc4ccccc4)CC3)n2CCN2CCOCC2)n(C)c1=O,-,-,-,-,10.3µM
CCOc1ccc(NC(=O)c2ccc3c(c2)CCN3S(=O)(=O)CC)cc1,-,-,.,.,-
CC(=O)C1=C(C)OC(N)=C(C#N)C1c1cc2cc(C)c(C)cc2nc1Cl (configuration not stated),-,-,-,0.316µM,-
COc1ccccc1/C=C\C=N\n1c(-c2ccc(Cl)cc2)n[nH]c1=S,-,?,-,-,10µM
O=C1CCCC2=C1[C@H]1O[C@](c3ccsc3)(Cc3c1ccc1ccccc31)O2,-,.,.,.,.
Cc1ccccc1OCC(=O)N(Cc1ccc(C(C)C)cc1)C1CCS(=O)(=O)C1 (configuration not stated),-,-,.,.,-
Cc1ccc(NC(=S)N/N=C/c2ccc(Cl)c([N+](=O)[O-])c2)cc1,-,-,-,-,-
CCc1ccc(C(C(=O)NCc2ccc(OC)cc2)N(CCOC)C(=O)Cc2cccs2)cc1 (configuration not stated),?,-,-,-,?
CCOC(=O)/C(C)=N/NC(C)=O,-,.,.,.,.
SMILES,MARV entry inh,AmpC inh detg,AMA1 RON2 block,AmpC inh no detg,Lassa entry inh
CCOc1cc2[nH]c(=S)n(Cc3ccc(C(=O)NCC(OC)OC)cc3)c(=O)c2cc1OCC,-,?,-,-,-
COc1cc(/C=N/NC(=S)NCc2ccccc2)ccc1OCC#N,?,-,-[2.32 µM],-,?
Cc1nc(CC(=O)Nc2ccc(C(N)=O)cc2)cs1,?,-,.,.,-
O=c1c2ccccc2[se]n1-c1ccccc1,18µM,?,-,?,15µM
Cc1cc(NC(=O)c2ccc(-c3ccccc3[N+](=O)[O-])o2)no1,.,.,-,-,.
Cc1c(-c2ccccc2)n(-c2ccc(Cl)cc2)c2nc3c(c(=O)n(C)c(=O)n3C)n12,.,-,.,.,-
CCOC(=O)C(C)Sc1ncc(OC)c(=O)[nH]1 (configuration not stated),-,-,-,0.159µM,-
CCOC(=O)CSc1ncc(OC)c(=O)[nH]1,-,-,-,?,-
O=C(Nc1ccccc1OCc1cc(=O)n2ccccc2n1)Nc1ccccc1C(F)(F)F,.,-,.,.,?
CCOc1cc2[nH]c(=S)n(Cc3ccc(C(=O)NCCN(CC)CC)cc3)c(=O)c2cc1OCC,10µM,-,-,-,-
CN1CCC(C2(O)c3ccccc3CCc3ccccc32)CC1,18.4µM,-,-,-,-
CCOC(=O)NNc1ccc2nonc2c1[N+](=O)[O-],11µM,-,?,-,?
O=C1C(O)=CC(=C(c2ccccc2)c2ccccc2)c2ccccc21,?,.,10µM,.,-
O=[N+]([O-])c1cc(/C=N/NC(=S)Nc2ccccc2Cl)ccc1Cl,8.9µM,?,-,-,?
CCOc1ccc(NC(=O)CN2C(=O)C(c3ccccc3)=NC23CCC(C)CC3)cc1 (configuration not stated),-,-,.,.,-
COc1cc(/C=N\NC(=O)CNC(=O)C2COc3ccccc3O2)ccc1O (configuration not stated),-,-,-,-,-
CC1=Nc2ccccc2/C1=C/c1c(O)[nH]c(=O)[nH]c1=O,.,-,-,-,.
CCCC[n+]1c2ccccc2cc2ccccc21,.,32µM,-,-,.
CCOc1ccc(C[C@H]2CC(=O)NC2=O)cc1,-,.,.,.,.
Cc1ccc(C(C(=O)NC2CCCCC2)N(Cc2ccccc2)C(=O)Cc2c[nH]c3ccccc23)o1 (configuration not stated),?,-,-,-,?
CC(NC(=S)Nc1cccc(C(F)(F)F)c1)C(C)(C)C (configuration not stated),?,-,-,-,10µM
Cc1nn(-c2ccccc2)c(Cl)c1C(=O)OCC(=O)NCCc1ccccc1,11µM,-,-,-,?
Cc1ccc(Cl)cc1-n1ncc2c(N3CCN(Cc4ccccc4)CC3)ncnc21,.,-,.,.,-
COCCSc1ccccc1C(=O)N1CCN(c2ccccc2)CC1,-,-,-,-,-
O=[N+]([O-])c1ccc(/C=N/NC(=S)Nc2ccc(Cl)cc2Cl)s1,.,-,-,14µM,.
COc1ccc(OC)c(NC(=O)Cn2c(=O)cc(C)c3c(C)nn(-c4cccc(Cl)c4C)c32)c1,.,-,.,.,-
